Reference: PubChem BioAssay
Where “and” joins values, the source holds several entries; their conditions need not be identical. Equal entries are not always repeated. Calls of active or inactive are those of the source.

What was measured:
[1] = anti-His antibody binders, primary screen, artefact control for SMM control protein annotation, biochemical, small-molecule microarray, 635 nm fluorescence (AID 1128); details: anti-His Alexa647 antibody binding, higher = more signal;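 also: score merges feature fluorescence with signal-to-noise for each printed compound spot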
[2] = tested on: Human papillomavirus type 1a E7 protein (residues 1-88); test: HPV1a E7 small-molecule binders, primary screen, biochemical, small-molecule microarray, residues 1-88, 635 nm (AID 1129); details: small-molecule microarray binding, fluorescence 635 nm; higher = more signal
[3] = biological target: Focal adhesion kinase 1 (Homo sapiens) (UniProt Q05397); test: small-molecule microarray binders of FAK, primary screen, biochemical, 635/667 nm fluorescence, BSA, DTT (AID 1130); details: PTK2 binding, 635 nm fluorescence, higher = more signal;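 also: composite of spot emission at 667 nm and signal to noise over triplicate slides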
Sequence of Focal adhesion kinase 1 (Homo sapiens) (Q05397 whole entry, looked up): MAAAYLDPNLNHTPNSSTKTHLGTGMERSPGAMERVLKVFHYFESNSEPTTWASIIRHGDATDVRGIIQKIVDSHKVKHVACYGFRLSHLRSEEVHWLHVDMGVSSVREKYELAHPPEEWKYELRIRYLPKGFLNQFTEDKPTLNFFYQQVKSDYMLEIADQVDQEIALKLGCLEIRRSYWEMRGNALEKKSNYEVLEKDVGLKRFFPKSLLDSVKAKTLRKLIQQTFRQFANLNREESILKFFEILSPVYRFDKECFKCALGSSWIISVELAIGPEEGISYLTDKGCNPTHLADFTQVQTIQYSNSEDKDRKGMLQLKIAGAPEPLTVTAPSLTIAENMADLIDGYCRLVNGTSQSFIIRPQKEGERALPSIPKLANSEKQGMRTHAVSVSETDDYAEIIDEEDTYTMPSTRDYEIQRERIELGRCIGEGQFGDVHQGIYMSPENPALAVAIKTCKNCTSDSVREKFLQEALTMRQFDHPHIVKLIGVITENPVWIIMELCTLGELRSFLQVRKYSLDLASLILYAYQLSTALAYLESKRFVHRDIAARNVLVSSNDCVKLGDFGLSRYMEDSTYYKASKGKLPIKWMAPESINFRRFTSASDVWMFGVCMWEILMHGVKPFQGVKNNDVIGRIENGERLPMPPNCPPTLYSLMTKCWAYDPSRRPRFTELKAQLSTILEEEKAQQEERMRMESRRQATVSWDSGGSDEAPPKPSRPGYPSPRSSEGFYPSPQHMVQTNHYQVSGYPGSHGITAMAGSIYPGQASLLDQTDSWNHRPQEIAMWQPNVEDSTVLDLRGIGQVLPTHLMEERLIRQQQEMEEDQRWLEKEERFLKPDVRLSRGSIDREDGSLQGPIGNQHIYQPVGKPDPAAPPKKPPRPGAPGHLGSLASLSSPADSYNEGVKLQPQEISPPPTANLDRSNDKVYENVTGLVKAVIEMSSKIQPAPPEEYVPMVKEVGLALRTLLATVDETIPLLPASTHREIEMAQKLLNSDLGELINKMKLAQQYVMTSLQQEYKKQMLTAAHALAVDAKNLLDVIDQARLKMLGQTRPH

[4] = tested on: Fibrinogen (Alexa647-labelled); test: fibrinogen binders on compound microarrays, profiling panel, artefact control for SMM control-protein annotation, biochemical, small-molecule microarray, 635/667 nm fluorescence (AID 1131); details: fibrinogen-A647 binding fluorescence, higher = more signal;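 also: z-score merges 667 nm fluorescence with per-spot signal-to-noise over triplicate slides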
[5] = biological target: Follistatin (Homo sapiens) (UniProt P19883); test: follistatin binders on small-molecule microarrays, primary screen, biochemical, small-molecule microarray, 635/667 nm fluorescence (AID 1132); details: FST binding, 635 nm fluorescence, higher = more signal
Sequence of Follistatin (Homo sapiens) (P19883 whole entry, looked up): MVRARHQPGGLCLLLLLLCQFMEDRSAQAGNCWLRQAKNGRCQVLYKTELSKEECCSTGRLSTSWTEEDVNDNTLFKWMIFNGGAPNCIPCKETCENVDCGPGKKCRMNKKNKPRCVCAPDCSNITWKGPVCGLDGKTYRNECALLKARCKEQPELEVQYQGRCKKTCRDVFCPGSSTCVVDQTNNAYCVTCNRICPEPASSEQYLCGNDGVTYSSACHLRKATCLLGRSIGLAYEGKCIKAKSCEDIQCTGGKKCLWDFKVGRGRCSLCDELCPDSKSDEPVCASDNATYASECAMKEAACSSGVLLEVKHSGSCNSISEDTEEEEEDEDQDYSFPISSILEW

[6] = biological target: Fibroblast growth factor 2 (Homo sapiens) (UniProt P09038); test: FGF2 binders on small-molecule microarrays, primary screen, biochemical, small-molecule microarray, 635/667 nm fluorescence (AID 1133); details: small-molecule microarray binding, FGF2, fluorescence 635/667; higher = more signal
Sequence of Fibroblast growth factor 2 (Homo sapiens) (P09038 whole entry, looked up): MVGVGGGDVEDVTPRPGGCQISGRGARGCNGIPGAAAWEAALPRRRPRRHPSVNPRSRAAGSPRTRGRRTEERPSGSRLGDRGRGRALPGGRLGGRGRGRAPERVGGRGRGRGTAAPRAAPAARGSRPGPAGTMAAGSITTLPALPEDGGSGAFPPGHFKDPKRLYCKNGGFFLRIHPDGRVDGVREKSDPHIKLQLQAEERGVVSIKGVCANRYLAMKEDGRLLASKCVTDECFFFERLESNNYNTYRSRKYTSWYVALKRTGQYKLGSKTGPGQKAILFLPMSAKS

[7] = mitochondrial membrane potential change in A549 cells, profiling panel, cell-based, JC-1 fluorescence, basal, 24 h, 100 nL (AID 1138); details: higher = more signal;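 also: A549 lung adenocarcinoma cells under basal conditions with no added stimulus; test concentration not given here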
Lefty1 = Lefty1 binders on small-molecule microarrays, primary screen, biochemical, small-molecule microarray, 635/667 nm fluorescence (AID 1139); details: small-molecule microarray binding, fluorescence 635/667; higher = more signal
[8] = tested on: wheat germ agglutinin (Triticum aestivum), Alexa647-labelled; test: wheat germ agglutinin binders on compound microarrays, profiling panel, artefact control for SMM control-protein annotation, biochemical, small-molecule microarray, 635/667 nm fluorescence (AID 1140); details: WGA-A647 binding, 635 nm fluorescence, higher = more signal;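 also: score merges 667 nm feature emission with signal to noise over triplicate slides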
[9] = biological target: Luciferin 4-monooxygenase (Photinus pyralis) (UniProt P08659); test: firefly luciferase enzyme inhibitors, primary screen, biochemical, luminescence, purified enzyme, 2006 set (AID 1141); details: SteadyGlo luminescence, 30 min, higher = more signal, called active from +8 up or from −8 down;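 also: cell-free assay with purified firefly luciferase at 100 ng per well in PBS; test concentration not given here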
Sequence of Luciferin 4-monooxygenase (Photinus pyralis) (P08659 whole entry, looked up): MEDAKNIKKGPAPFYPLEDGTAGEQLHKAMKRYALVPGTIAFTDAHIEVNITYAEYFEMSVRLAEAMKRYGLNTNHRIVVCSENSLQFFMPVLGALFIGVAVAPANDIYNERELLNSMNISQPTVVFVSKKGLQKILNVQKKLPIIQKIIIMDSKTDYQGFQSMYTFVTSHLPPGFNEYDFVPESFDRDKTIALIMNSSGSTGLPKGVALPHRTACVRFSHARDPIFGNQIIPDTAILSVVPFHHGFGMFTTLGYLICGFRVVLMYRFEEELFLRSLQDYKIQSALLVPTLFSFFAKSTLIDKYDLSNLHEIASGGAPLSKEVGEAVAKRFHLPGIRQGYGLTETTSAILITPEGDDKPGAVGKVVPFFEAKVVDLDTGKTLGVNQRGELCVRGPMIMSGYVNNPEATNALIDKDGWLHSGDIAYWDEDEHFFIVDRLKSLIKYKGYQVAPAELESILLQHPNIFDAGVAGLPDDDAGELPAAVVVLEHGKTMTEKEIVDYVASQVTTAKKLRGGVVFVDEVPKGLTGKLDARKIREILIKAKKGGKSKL

SMILES	composite z-score [1]	composite z-score [2]	composite z-score [3]	composite z-score [4]	composite z-score [5]	composite z-score [6]	z-score [7]	composite z-score (Lefty1)	composite z-score [8]	z-score [9]
C[C@@H]1CC[C@@H](C(=O)O)N[C@H]1c1ccc(-c2ccco2)cc1	0.893	-0.253	0.0242	1.02	1.32	1.14	1.41	1.18	0.589	-0.906 (inactive)
C=CCN(CCCCC)C(=O)C1N(c2ccc(CCO)cc2)C(=O)C2C(C(=O)O)C3C=CC21O3 (stereo not given)	-1.26 and -0.352	-1.44 and -0.943	-0.886 and -0.776	-0.916 and -0.657	-0.974 and -0.877	-0.989 and -0.883	0.157 and -0.0775	-1.47 and -0.885	0.961 and -0.241	-0.929 (inactive) and -0.832 (inactive)
C=CCN(C(=O)C(c1cccs1)N(CCOCCO)C(=O)/C=C\C(=O)O)c1ccc(OC)cc1 (stereo not given)	-0.542 and -1.89	-0.923 and -1.57	-0.303 and -0.67	-0.627 and -1.54	-0.745 and -1.07	-0.993 and -1.6	0.13 and 1	-0.208 and -1.45	-0.628 and -2.28	0.286 (inactive) and -2.02 (inactive)
C=CCN(CCCC)C(=O)C(c1cccs1)N(C(=O)/C=C\C(=O)O)c1c(Cl)cccc1CO (stereo not given)	-0.71 and -0.792	-0.925 and -1.1	-0.859 and 1.27	-2.84 and -3.52	-2.44 and -1.69	-2.72 and -1.18	-0.107 and -0.132	-2.81 and -2.2	-0.178 and -0.7	1.01 (inactive) and 0.833 (inactive)
COc1ccc(O[C@H]2C=C[C@@H](c3ccccc3)O[C@@H]2COC(=O)CCC(C)=NO[C@H](C)c2cn([C@H](CO)Cc3ccccc3)nn2)cc1	2.33 and 1.58	-0.0422 and 0.437	0.142 and -0.0962	0.643 and 0.766	0.125 and 0.326	0.218 and 0.684	-1.04 and -0.144	0.653 and 0.557	0.207 and 0.223	0.845 (inactive) and -0.59 (inactive)
C=CCN(C(=O)C(c1cccs1)N(C(=O)/C=C\C(=O)O)c1c(Cl)cccc1CO)c1ccc(OC)cc1 (stereo not given)	-1.78 and -1.48	-1.15 and -0.74	-0.93 and -0.641	-1.13 and -0.594	-2.61 and -1.19	-2.55 and -1.44	1.26 and 1.98	-2.98 and -2.04	-0.55 and 0.213	-1.47 (inactive) and -1.26 (inactive)
C=CCN1C(=O)[C@]2(O[C@H](CCn3cc(CCO)nn3)[C@@H]([Si](C)(C)c3ccc(OC)cc3)[C@@H]2C)c2cc(N3C(=O)c4cccc5cccc3c45)ccc21	0.783 and 1.59	1.14 and 1.08	0.216 and 0.369	0.57 and 0.583	0.687 and 0.0673	0.296 and 0.381	-1.09 and -0.743	0.794 and 0.721	0.532 and 0.53	-0.511 (inactive) and 0.185 (inactive)
C[C@@H](c1ccccc1)N1C(=O)[C@H]2[C@H]3[C@H](O)[C@H](O)CC(=O)[C@@H]3CC[C@H]2C1=O	0.338	0.793	0.866	0.212	0.605	1.08	0.792	1.64	0.108	-1.87 (inactive)
C=CCN(C(=O)C1N(c2ccc(CCO)cc2)C(=O)C2C(C(=O)O)C3C=CC21O3)c1ccc(OC)cc1 (stereo not given)	0.0218 and -0.668	-0.304 and -0.769	0.0134 and -1.17	-0.369 and -1.3	-0.697 and -0.794	-1.24 and -1.75	-0.742 and -0.718	-0.708 and -0.967	0.0183 and -0.967	-0.622 (inactive) and 2.07 (inactive)
C=CCN(CCCCC)C(=O)C1N(c2c(Cl)cccc2CO)C(=O)C2C(C(=O)O)C3C=CC21O3 (stereo not given)	-1.91 and -0.805	-0.751 and -1.1	-0.845 and -0.37	-1.41 and -1.31	-2.55 and -0.968	-2.42 and -2.09	-1.02 and -0.472	-1.6 and -1.98	-2.05 and -1.28	0.975 (inactive) and 0.308 (inactive)
